13 compounds from PubChem BioAssay AID602144 (Vanderbilt Specialized Chemistry Center, 2011) can be followed below.

By remaining activity is commonly meant the signal under treatment as a percentage of the control signal.

Values joined by “and” are separate entries in the source; they are usually repeats but may differ in a detail not shown here. Equal values may be shown once. Unmarked numbers belong to inactive results. Active and inactive are the calls of the source. No stated cut-off is given here; in the data, active means remaining activity below about 50%; inactive means the rest.

In the experiment the target is Phospholipase D1 (Homo sapiens) (UniProt Q13393). Description: PLD1 inhibitors in cells, Calu-1 cells, single concentration (AID 602144).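 Further: tested at 200 nM.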 The settings on record: cellular PLD1 activity, stronger effect = lower value.
Phospholipase D1 (Homo sapiens), sequence (Q13393 whole entry, looked up): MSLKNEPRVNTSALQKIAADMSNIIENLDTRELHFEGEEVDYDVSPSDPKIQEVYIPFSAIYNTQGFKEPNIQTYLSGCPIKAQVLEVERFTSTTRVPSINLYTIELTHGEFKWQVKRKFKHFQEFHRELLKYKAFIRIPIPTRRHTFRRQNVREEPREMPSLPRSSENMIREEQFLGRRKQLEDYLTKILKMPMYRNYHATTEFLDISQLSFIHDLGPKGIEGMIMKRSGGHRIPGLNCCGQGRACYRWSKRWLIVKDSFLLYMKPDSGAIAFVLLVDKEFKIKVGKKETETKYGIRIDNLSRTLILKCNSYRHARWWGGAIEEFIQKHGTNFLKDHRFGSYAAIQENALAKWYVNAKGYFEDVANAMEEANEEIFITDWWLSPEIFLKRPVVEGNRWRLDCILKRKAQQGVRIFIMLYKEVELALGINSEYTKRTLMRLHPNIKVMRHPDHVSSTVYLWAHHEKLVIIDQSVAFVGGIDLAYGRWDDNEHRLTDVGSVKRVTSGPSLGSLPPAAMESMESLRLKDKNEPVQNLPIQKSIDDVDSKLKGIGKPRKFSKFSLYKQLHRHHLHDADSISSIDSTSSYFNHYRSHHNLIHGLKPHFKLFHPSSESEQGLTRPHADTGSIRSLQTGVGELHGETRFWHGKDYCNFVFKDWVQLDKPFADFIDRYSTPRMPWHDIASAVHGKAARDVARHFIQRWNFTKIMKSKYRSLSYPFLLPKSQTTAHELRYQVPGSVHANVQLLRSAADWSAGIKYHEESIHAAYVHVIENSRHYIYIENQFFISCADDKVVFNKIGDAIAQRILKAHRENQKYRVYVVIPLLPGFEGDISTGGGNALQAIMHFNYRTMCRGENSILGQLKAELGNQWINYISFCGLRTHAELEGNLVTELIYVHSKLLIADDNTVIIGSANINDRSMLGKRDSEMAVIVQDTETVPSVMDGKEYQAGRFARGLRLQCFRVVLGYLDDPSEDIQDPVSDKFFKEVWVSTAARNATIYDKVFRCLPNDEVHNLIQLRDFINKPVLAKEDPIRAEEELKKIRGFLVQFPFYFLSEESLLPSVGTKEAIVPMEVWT
Phospholipase D1 (Homo sapiens), sequence (Q13393 whole entry, looked up): as above
Turning to `NCCN1CCC(n2c(=O)[nH]c3cc(Cl)ccc32)CC1` (tested in a mixture with another compound), the remaining activity is 62.4%.

On to `C[C@@H](NC(=O)NCCN1CCC(n2c(=O)[nH]c3ccccc32)CC1)c1ccccc1`, for which the remaining activity is 131% and 118%.

For the compound `C[C@H](N)CN1CCC(c2nc3ccccc3n2C)CC1` (tested in a mixture with another compound), the remaining activity was 88.8%.

On to `O=C(NCCN1CCN(c2ccncc2)CC1)c1ccc2ccccc2c1`, for which the remaining activity is 139%.

As to `O=C(NCCN1CCC(n2c(=O)[nH]c3ccccc32)CC1)c1ccc(-c2ccccc2)o1`, the remaining activity was 38.7% (active).

On to `O=C(NCCN1CCC(n2nnc3ccccc32)CC1)C1CC1c1ccccc1` (stereo not drawn), for which the remaining activity is 52.7%.

Consider `O=C(NCCN1CCC(n2nnc3ccccc32)CC1)c1ccc2ccccc2c1`, for which the remaining activity was 19.1% (active).

As for `O=C(NCCN1CCC2(CCc3ccccc32)CC1)c1cnc2ccccc2c1`, the remaining activity was 113%.

`COc1ccccc1NC(=S)NCCN1CCC(n2c(=O)[nH]c3ccccc32)CC1`: the remaining activity was 152%.

For `CCCCS(=O)(=O)NCCN1CCC(n2c(=O)[nH]c3ccccc32)CC1`, the remaining activity was 124%.

`O=c1[nH]c2ccccc2n1C1CCN(CCNC(=S)Nc2ccccn2)CC1`: the remaining activity is 148%.

For the compound `C[C@@H](CN1CCC(n2c(=O)[nH]c3ccc(F)cc32)CC1)NC(=O)c1ccc(F)c(F)c1`, the remaining activity was 13.7% (active).

For `O=c1[nH]c2ccccc2n1C1CCN(CCNS(=O)(=O)c2ccccc2Br)CC1`, the remaining activity was 112%.
